High-throughput results from PubChem BioAssay.
BoNT A protease = blocks Botulinum neurotoxin A light chain protease; multiplex microsphere protease substrate cleavage, flow cytometry; inhibition, % at 10 µM; actives 0.17% (n = 360,000); AID 588499
Anthrax LF inh2 = blocks Bacillus anthracis lethal factor protease; P15917; multiplex microsphere protease cleavage assay, LF; inhibition, % at 10 µM; actives 0.12% (n = 360,000)
Autofluor counter = flagged as autofluorescent in microsphere protease counterscreen | actives 3.1% (n = 360,000) | fluorescence intensity (no concentration beside the values) | compound autofluorescence counterscreen, microsphere flow cytometry; active compounds read high; in the data active = fluorescence intensity above about 16000; inconclusive = no clear call, values can overlap the other calls
BoNT-F LC inh = BoNT F light chain protease inhibition | Multiplex microsphere protease cleavage assay, flow cytometry | inhibition, % at 10 µM | actives 0.22% (n = 360,000) | AID 588497; in the data active = inhibition above about 35%, passing the limit was not always enough; inconclusive = no clear call, values can overlap the other calls
Hits are given with their value; - = inactive; ? = inconclusive; ! = a repeat was not active. Compounds with a hit are over-represented: about 3.5% of the library has one in this group of screens. Rule as the data show it, unless noted: active = inhibition above about 30%; inconclusive = no clear call, values can overlap the other calls; inactive = below that.

SMILES	BoNT A protease	Anthrax LF inh2	Autofluor counter	BoNT-F LC inh
CC(C)[C@H](NC(=O)NCCc1ccc(Cl)cc1)C(=O)O	?	-	17382	-
COc1ccc(OCc2cc(C(=O)NCc3cccc(C)n3)no2)c(Cl)c1	-	-	-	-
Cc1c(C(=O)N(C)C)c2cc(Cl)ccc2n1O	-	-	-	-
CCN(CC)S(=O)(=O)N1CCC(C(=O)NCCN2CCOCC2)CC1	-	-	22119	-
Brc1ccc(-c2nc(-c3ccccc3)no2)o1	-	-	22544	-
CCN(CC(=O)NCc1cccs1)S(=O)(=O)c1ccc(F)cc1	-	-	-	-
C=CCn1c(SCc2cccc3ccccc23)nnc1-c1cccnc1	-	-	21679	-
CCCCC(=O)Nc1ccc(NC(=O)c2ccc3c(c2)OCO3)cc1OC	-	-	22707	-
O=C(c1cccc(S(=O)(=O)N2CCCc3ccccc32)c1)N1CCN(c2ccccc2)CC1	-	-	-	-
O=C(CN1C(=O)c2cccc3cccc1c23)Nc1ccc2c(c1)OCO2	-	-	-	-
COc1cccc(NC(=O)COC(=O)c2ccc(S(=O)(=O)NCc3ccco3)cc2)c1	-	-	23475	-
COc1cccc(OCc2cc(C(=O)N3CCN(C)C(c4ccccc4)C3)no2)c1 (centres undefined)	-	-	-	-
Cc1cc(Cl)ccc1NC(=O)COC(=O)c1cc([N+](=O)[O-])ccc1N1CCOCC1	-	-	49183	-
O=C(NCCc1ccc(F)cc1)c1cccc2c1C(=O)c1ccc(N3CCC(Cc4ccccc4)CC3)cc1S2(=O)=O	-	40.7	-	-
O=C1C=C(Nc2ccc(O)cc2)CC(c2ccco2)C1 (centres undefined)	?	-	23693	-
COc1cc2cc(CN(Cc3ccc4c(c3)OCO4)C(=O)c3ccco3)c(=O)[nH]c2cc1OC	-	-	16500	-
N#C/C(=C\c1ccccc1)C(=O)NC1CC1	-	-	-	-
N#C/C(=C/c1ccc(Sc2nc3ccccc3[nH]2)o1)c1ccccc1F	?	-	16534	-
COc1ccc(C(C)=O)cc1Cn1c(C)c(C(=O)NC2CC2)sc1=O	-	-	-	-
Cn1c(=O)oc2cc(S(=O)(=O)Nc3ccc(F)cc3)ccc21	-	-	-	-
O=C(NCCN1CCCCCC1)C1CCCN1S(=O)(=O)c1cccc2nsnc12 (centres undefined)	-	-	-	-
CC(=O)Oc1ccc2oc3c(c2c1)C(=O)CCC3	-	-	23365	-
COc1ccc(/C=C2\SC(=O)N(CC(=O)NCCC(C)C)C2=O)cc1OC	-	-	-	43
CCCCOCCCNC(=O)C[C@@H]1C[C@@]2(C(=O)OCC)CCC=C2N(Cc2ccc(Cl)cc2Cl)C1=O	-	-	-	-
CCn1c(SCC(=O)NCCc2ccc(Cl)cc2)nnc1-c1cccs1	-	-	-	-
SMILES	BoNT A protease	Anthrax LF inh2	Autofluor counter	BoNT-F LC inh
CCOC(=O)c1ccc(N/C=C/C(=O)c2ccc(OC)c(OC)c2)cc1	-	-	19087	-
Cn1ccc2c(-c3cccc(C=O)c3)cc3c(c21)C1CCC3C1 (centres undefined)	-	-	-	-
COc1cc2c(cc1OC)C(c1ccccc1)N(C(=O)C(C)(C)C)CC2 (centres undefined)	-	-	-	-
O=C(Nc1ccc(Br)cc1F)c1nc[nH]c1C(=O)N1CCc2ccccc2C1	-	-	-	-
CC(=O)N(C(C)=O)c1c(N2CCOCC2)c2ccccc2oc1=O	-	-	21404	-
Cc1ccc(C(=C2C3C=CC2C2C(=O)NC(=O)C32)c2ccc(C)cc2)cc1 (centres undefined)	-	-	20213	-
CSc1ccccc1C(=O)Nc1cc(C)cc(C)c1	-	-	-	-
CC(C)(C)c1cc(Cc2ccccc2)[nH]n1	?	-	23025	-
O=C(Nc1ccccc1Cl)c1cccc(NC(=O)C2C3CC4OC(=O)C2C4C3)c1 (centres undefined)	-	-	23034	-
CC1CCCCC1NC(=O)COC(=O)c1ccc(S(=O)(=O)NCc2ccco2)cc1 (centres undefined)	-	-	21167	-
CCn1c(CNC(=O)c2ccccc2F)nnc1SCC(=O)NC1CCCCC1	-	-	-	-
CCOC(=O)C1CCCN(CC(=O)NC2CC2)C1 (centres undefined)	-	-	16644	-
Cn1c(SCC(=O)NCc2ccc3c(c2)OCO3)nnc1-c1c[nH]c2ccccc12	?	-	16863	-
COc1ccc(S(=O)(=O)Nc2ccc(NC(C)=O)cc2)cc1Cl	-	-	-	-
Cc1onc(-c2ccccc2)c1C(=O)N1CCC(C)(C(=O)O)C1 (centres undefined)	-	-	-	-
O=C(COc1ccccc1)n1nc(-c2ccc(Cl)cc2)nc1NCc1ccco1	-	-	21640	-
Nc1ccn([C@@H]2O[C@H](CNCc3cnc(N4CCOCC4)nc3)[C@@H](O)[C@H]2O)c(=O)n1	-	-	-	-
